Test results as given in PubChem BioAssay AID2284376 (EPA ToxCast).
Where “and” joins values, the source holds several entries; their conditions need not be identical. Equal entries are not always repeated. Calls of active or inactive are those of the source. Rule for the calls: active = hit-call score of the fitted dose curve at least 0.9, where 1 is the maximum; inactive = score below 0.9.

Molecular target: Peroxisome proliferator-activated receptor gamma (Homo sapiens) (UniProt P37231)
Test: ERF_TW_NR_COA_hPPARG: Eurofins (ERF) Nuclear Receptor (NR) Functional Coactivator Assay for human Peroxisome Proliferator-activated Receptor gamma (PPARg) Agonism, conducted at Taiwan lab site
Method: ERF_TW_NR_COA_hPPARG is a biochemical, single-readout assay that uses extracted gene-proteins in a cell-free assay. Measurements were taken 16 hours after chemical dosing in a 96-well plate. See PPARgamma Human NHR Functional Agonist Coactivator Assay, Panlabs.ERF_TW_NR_COA_hPPARG is an assay component calculated from the ERF_TW_NR_COA_hPPARG assay. It is designed to measure FRET using a type of binding reporter as detected by fluorescence intensity of rosiglitazone with fluorimetry technology.Data from the assay component ERF_TW_NR_COA_hPPARG was analyzed at the assay endpoint, ERF_TW_NR_COA_hPPARG, in the positive analysis fitting direction relative to DMSO as the negative control and baseline of activity. Using a type of binding reporter, gain-of-signal activity can be used to understand changes in binding as they relate to gene PPARG. To generalize the intended target to other relatable targets, this assay endpoint is annotated to the nuclear receptor intended target family, where the subfamily is non-steroidal.
Human recombinant PPARgamma receptors expressed in insect cells are used. Test compound and/or vehicle is incubated with the 2 nM receptors and coactivator peptide for 180 minutes at room temperature. Determination of the amount of complex formed is read spectrofluorimetrically (excitation: 337 nm, emission: 520/490 nm). Test compound-induced increase fluorescence by 50 percent or more (>/=50%) relative to 1 uM GW1929 response indicates possible PPARgamma receptor agonist activity. Test compound-induced inhibition of 5 nM GW1929-induced fluorescence response by 50 percent or more (>/=50%) indicates receptor antagonist activity.

Chain of Peroxisome proliferator-activated receptor gamma (Homo sapiens) (P37231 whole entry, looked up): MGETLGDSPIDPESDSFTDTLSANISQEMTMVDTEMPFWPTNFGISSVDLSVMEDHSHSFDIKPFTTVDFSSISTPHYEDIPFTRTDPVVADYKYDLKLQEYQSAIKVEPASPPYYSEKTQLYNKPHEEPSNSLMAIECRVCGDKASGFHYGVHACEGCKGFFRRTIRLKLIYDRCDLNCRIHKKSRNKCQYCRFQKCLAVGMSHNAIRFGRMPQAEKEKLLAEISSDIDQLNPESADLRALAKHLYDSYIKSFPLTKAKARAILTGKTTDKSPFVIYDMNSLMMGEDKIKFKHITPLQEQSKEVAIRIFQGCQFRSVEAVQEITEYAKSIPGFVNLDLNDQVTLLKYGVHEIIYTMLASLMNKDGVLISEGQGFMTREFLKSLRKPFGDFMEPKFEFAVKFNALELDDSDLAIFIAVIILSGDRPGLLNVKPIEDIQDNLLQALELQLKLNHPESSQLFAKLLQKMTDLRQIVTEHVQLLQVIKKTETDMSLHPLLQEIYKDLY

| Structure (SMILES) | AC50 | outcome |
| --- | --- | --- |
| O=C(CC(=O)C(F)(F)C(F)(F)C(F)(F)F)c1cccs1 | 44.4 µM (active) and 43.2 µM (active) | – |
| O=C(O)CCC(F)(F)C(F)(F)C(F)(F)F | – | inactive |
| NC(=O)c1nc(-c2cccc(-c3cc(F)ccc3OCC(F)(F)C(F)(F)F)c2)n[nH]1 | – | inactive |
